PubChem BioAssay (NCI)
Values joined by “and” are separate entries in the source; they are usually repeats but may differ in a detail not shown here. Equal values may be shown once. The panel holds about 83,000 compounds, 20% with a hit somewhere; the sample as a whole holds those more often.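 Cell lines were cultured in 96-well plates, exposed to a single compound concentration, and assessed for percent growth 48 hours later.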 Active and inactive are the calls of the source. The calls were made as follows: active = growth percent below 10; inactive = the rest.

Columns and labels:
Assay in all cases: NCI-60 one-dose screen, 48 h (100 = growth as untreated, 0 = no growth, -100 = all killed)
HCT-15 colon = details: 10 µM
HT29 colon = details: 10 µM
SNB-75 CNS = details: 10 µM
SNB-19 CNS = details: 10 µM
U251 CNS = details: 10 µM
PC-3 prostate = details: 10 µM
UACC-62 melanoma = system: UACC-62 melanoma
LOX IMVI melanoma = details: 10 µM
SK-MEL-28 melanoma = details: 10 µM
SK-MEL-2 melanoma = details: 10 µM

| Structure (SMILES) | growth (HCT-15 colon) | growth (HT29 colon) | growth (SNB-75 CNS) | growth (SNB-19 CNS) | growth (U251 CNS) | growth (PC-3 prostate) | growth (UACC-62 melanoma; 10 µM) | growth (LOX IMVI melanoma) | growth (SK-MEL-28 melanoma) | growth (SK-MEL-2 melanoma) | growth (UACC-62 melanoma; 100 µM) | growth (UACC-62 melanoma; 25 µM) |
| --- | --- | --- | --- | --- | --- | --- | --- | --- | --- | --- | --- | --- |
| COc1ccc(N)c2c1C(=O)c1ccccc1C2=O | 87.1% (inactive) | 93.6% (inactive) | 95.6% (inactive) | 101% (inactive) | 97.9% (inactive) | 89.6% (inactive) | 94.3% (inactive) | 104% (inactive) | 128% (inactive) | 99.5% (inactive) |  |  |
| CN(C)c1ccc(/C=C/c2ccnc3ccccc23)cc1N |  | 58.5% (inactive) | 85.8% (inactive) | 80.2% (inactive) | 66.7% (inactive) | 60.4% (inactive) | 63.3% (inactive) | 71.4% (inactive) | 83.8% (inactive) | 67.5% (inactive) |  |  |
| O=C1C(Cl)=C(Cl)C(Cl)(Cl)C(Cl)C1(Cl)Cl (stereo not drawn) |  | 99.5% (inactive) | 88.9% (inactive) | 108% (inactive) | 103% (inactive) | 101% (inactive) | 98.7% (inactive) | 96.2% (inactive) | 114% (inactive) | 100% (inactive) |  |  |
| Cc1cc(Cl)ccc1NC(=O)/C(Cl)=C1/Sc2ccccc2NC1=O |  | 107% (inactive) | 70.8% (inactive) | 94% (inactive) | 94.7% (inactive) | 78% (inactive) | 74% (inactive) | 73.6% (inactive) | 125% (inactive) |  |  |  |
| Cc1cc(C)c(N2C(=O)CC(Sc3ccccc3N)C2=O)c(C)c1 (stereo not drawn) |  | 66.2% (inactive) | 55.7% (inactive) | 83.1% (inactive) | 81.3% (inactive) | 68.4% (inactive) | 60.8% (inactive) | 69.9% (inactive) | 60.7% (inactive) | 88.5% (inactive) |  |  |
| C=C(C)[C@@H]1CCc2c(O)c(O)c(=O)cc(C)c2C1 |  |  |  |  |  |  |  |  |  |  | -52.3% (active) and -85% (active) |  |
| Clc1c(Cl)c(Cl)c2c(nnn2C2CCCO2)c1Cl (stereo not drawn) |  |  |  |  |  |  |  |  |  |  | -55.3% (active) and -99.6% (active) |  |
| Nc1nc(N)c2cc(Sc3ccc4ccccc4c3)ccc2n1 |  | 9.75% (active) | 53.5% (inactive) | 35.7% (inactive) | 27.4% (inactive) | 35.6% (inactive) | 27.3% (inactive) | 21% (inactive) | 61.7% (inactive) | 75.3% (inactive) |  |  |
| CO[C@@]12[C@H](COC(N)=O)C3=C(C(=O)C(C)=C(N)C3=O)N1C[C@@H]1N[C@@H]12 |  |  |  |  |  |  |  |  |  |  |  | -83.6% (active) and -100% (active) |
| O=C1c2ccccc2CCC1(Br)Br |  | 12% (inactive) | 56.6% (inactive) | 89.4% (inactive) |  | 54.5% (inactive) | 32.1% (inactive) |  | 56.5% (inactive) |  |  |  |
| O=C(CCc1ccccc1)ON1C(=S)C(c2ccccc2)(c2ccccc2)N=C1Sc1ccccc1 |  |  |  |  |  |  |  |  |  |  | 10.7% (inactive) and 0.462% (active) |  |
| CN(C)CCNc1cccc2sc3ccc(O)cc3c(=O)c12 |  | 6.36% (active) | 31.8% (inactive) | 57.4% (inactive) |  | 38.7% (inactive) | 57.8% (inactive) | 18.3% (inactive) | 69.2% (inactive) | 64% (inactive) |  |  |
| CC[C@@]1(OC(=O)CN(C)C)C(=O)OCc2c1cc1n(c2=O)Cc2cc3c(N)cccc3nc2-1 |  | 4.94% (active) | -10.5% (active) | 11.2% (inactive) | 3.98% (active) | 18% (inactive) | -77.8% (active) | -39.3% (active) | 16.5% (inactive) | -17.4% (active) |  |  |
| COc1cc2c(cc1C[N+](C)(C)CSc1ccccc1)-c1ccccc1CC2 |  |  |  |  |  |  |  |  |  |  | -96.4% (active) and -92.3% (active) |  |
| O=C1C=CC(=O)N1c1ccc(N2C(=O)C=CC2=O)cc1 |  | 105% (inactive) | 95.6% (inactive) |  | 101% (inactive) | 112% (inactive) | 96.5% (inactive) | 85% (inactive) | 135% (inactive) | 108% (inactive) |  |  |
| O=[N+]([O-])c1cc(S(=O)(=O)Nc2ccccc2)ccc1Cl |  | 101% (inactive) | 69.3% (inactive) | 95.5% (inactive) | 100% (inactive) | 94.3% (inactive) | 84.7% (inactive) | 77.6% (inactive) | 102% (inactive) | 93.3% (inactive) |  |  |
| COc1ccc(C(C#N)=C2C=CC(=NO)C=C2)cc1 |  |  | 91.6% (inactive) | 111% (inactive) | 53.9% (inactive) | 50.4% (inactive) | 66.3% (inactive) | 59.5% (inactive) | 106% (inactive) |  |  |  |
| Cc1cc(N=C2C=CC(=[N+](C)C)C=C2)c(N)cc1N |  | 93.8% (inactive) | 102% (inactive) | 87.3% (inactive) | 93.2% (inactive) |  | 89.8% (inactive) | 79% (inactive) | 103% (inactive) | 106% (inactive) |  |  |
| COc1ccc2c(c1)[nH]c1c(/C=C/c3ccccc3)nccc12 |  | 21.6% (inactive) | 35.7% (inactive) | 76.5% (inactive) | 70.4% (inactive) | 42.5% (inactive) | 78.9% (inactive) | 63.4% (inactive) |  | 89.5% (inactive) |  |  |
| CC1CCC2(C(=O)O)CCC3(C)C(=CCC4C5(C)CC(O)C(O)C(C)(CO)C5C(O)CC43C)C2C1C (stereo not drawn) |  | 110% (inactive) | 91.8% (inactive) | 98.7% (inactive) | 103% (inactive) | 97.5% (inactive) | 104% (inactive) | 107% (inactive) |  | 104% (inactive) |  |  |
| N#CC(=C1C=CC(=NO)C=C1)c1ccccc1 |  | 1.57% (active) | -1.66% (active) | 59.6% (inactive) | 9.88% (active) | 3.44% (active) |  | -6.53% (active) | 76.3% (inactive) | 41.1% (inactive) |  |  |
| Cc1cc(O)c2c(c1O)C(=O)C13C(=C2O)C(=O)C2C(O)C1C1C(O)C3C(=O)C3=C(O)c4c(O)cc(C)c(O)c4C(=O)C321 (stereo not drawn) |  | 3.7% (active) | 20% (inactive) | 5.61% (active) | 12.3% (inactive) | 10.3% (inactive) | -48.1% (active) | 7.97% (active) | 9.99% (active) | -6.64% (active) |  |  |
| COc1cccc(C(c2cc3c(cc2O)OCO3)N2CCOCC2)c1OC (stereo not drawn) |  | 106% (inactive) | 91.2% (inactive) | 98.5% (inactive) | 101% (inactive) | 95.7% (inactive) | 95.3% (inactive) | 97.3% (inactive) |  | 101% (inactive) |  |  |
| N#CC(=S)Nc1cccc(Cl)c1 |  |  |  |  |  |  |  |  |  |  | 1.5% (active) and -86.8% (active) |  |
| CCC(C)(c1ccc(O)c(C)c1)c1ccc(O)c(C)c1 |  | 104% (inactive) | 64.8% (inactive) | 105% (inactive) | 94.4% (inactive) | 86.1% (inactive) | 68.9% (inactive) | 104% (inactive) | 133% (inactive) | 94.4% (inactive) |  |  |
| O=C(CNS(=O)(=O)Cc1ccccc1)NNc1ccccc1 |  | 81.5% (inactive) | 76.8% (inactive) | 88.3% (inactive) | 82.7% (inactive) | 63.2% (inactive) | 14.9% (inactive) |  | 94% (inactive) | 97.1% (inactive) |  |  |
| O=S(=O)(c1cc(Cl)ccc1O)c1cc(Cl)ccc1O |  | 105% (inactive) | 77.1% (inactive) | 91.8% (inactive) | 76.7% (inactive) | 80.6% (inactive) | 31.1% (inactive) | 93.5% (inactive) | 87.5% (inactive) | 64% (inactive) |  |  |
| NCc1c(O)ccc2ccccc12 |  | 103% (inactive) | 73.5% (inactive) |  | 103% (inactive) | 84.9% (inactive) | 95.4% (inactive) | 101% (inactive) | 105% (inactive) | 98.2% (inactive) |  |  |
| COc1cc(N)ccc1Nc1c2ccccc2nc2ccccc12 |  | -62.4% (active) | 91% (inactive) | 99.7% (inactive) |  | 59% (inactive) | 89.6% (inactive) | -23.6% (active) | 107% (inactive) | 109% (inactive) |  |  |
